# Measurements as given in ChEMBL document CHEMBL3988442, “University of Dundee, Small-Polar-MMV Screening Library” (2021).
# Screen size: about 48,000 compounds; about 13,000 (27%) showed an effect of 50% or more. The list shows a part of the results.
# Test system: Wolbachia pipientis
# Test: Anti-Wolbachia Cell-Based Screen
# Assay type: functional
# Parameters: scale not given: in the data most compounds retested in dose-response had high values
# Conditions: 5 µM
row,SMILES,Percent Effect [%]
1,CCCn1nc2c(cc1=O)CN(Cc1nc(CCOC)no1)CC2,3.931
2,COCCCN(C)Cc1nc2c(cnn2C)c(=O)[nH]1,-7.298
3,Fc1ccc(OC2CCN(Cc3nnc(-c4ccco4)o3)CC2)cc1,0.5253
4,CCCc1n[nH]c(C2CN(CCc3cccs3)CCO2)n1 (stereo unspecified),119.2
5,CC(C)=CCC/C(C)=C/CC(C)(C)CNCc1ccco1,-15.73
6,N#CCCN(Cc1cccnc1)C(=O)Cc1ccc(-n2cnnn2)cc1,-0.659
7,NC(=O)c1cccc(CCNCc2cnc(C3CCC3)s2)c1,-3.682
8,O=C(Cc1cc2c(cc1Cl)OCCO2)N1CC[C@H](CO)[C@H](O)C1,7.536
9,Cc1cccc(C)c1CN1C(=O)CC2(CCSC2)C1=O (stereo unspecified),-6.047
10,O=S(=O)(NCC(O)c1ccc(C(F)(F)F)cc1)C1CC1 (stereo unspecified),-5.07
11,Nc1nccnc1CC1CCCN(Cc2ccnc3ccccc23)C1 (stereo unspecified),254.5
12,Cc1cnn(CC2CCCCN2Cc2noc(C3CC3)n2)c1 (stereo unspecified),11.5
13,CCCC(=O)N1CCCCC1c1nc(N(C)C)ncc1-c1cc(C)no1 (stereo unspecified),132.6
14,CC1(c2ccccc2)CCC(=O)N(CC2(N3CCOCC3)CCCC2)C1 (stereo unspecified),-0.1352
15,CCN(C(=O)c1nc2c(s1)CCCN2Cc1ccccc1)C(C)C,-4.382
16,O=C(O)c1c[nH]c2cc(NS(=O)(=O)c3ccc(Cl)cc3F)ccc12,101.8
17,CCN(CC)C1CCN(c2ncnc3c2CCN(C(=O)C2CC2)C3)C1 (stereo unspecified),-6.613
18,O=C1O[C@@H]2CN(c3ccc(Cl)cn3)C[C@@H]2N1CCc1ccc(F)cc1,15.74
19,CC(=O)NC(C(=O)N(C)Cc1nnc2n1CCC2)C(C)C (stereo unspecified),2.941
20,CNC(=O)C(CC(C)C)NC(=O)c1cccc(-c2n[nH]c(C)n2)c1 (stereo unspecified),-1
21,CC(=O)N1C[C@H]2C3(CCN(S(C)(=O)=O)CC3)CC[C@@]2(C(=O)N(C)C)C1,-15.61
22,Cc1noc(C)c1S(=O)(=O)N1CCC(Oc2cnccn2)CC1,11.35

row,SMILES,Percent Effect [%]
1,Cc1ccc(O)c(C(=O)N2CCOCC2c2c(C)nn(C)c2C)c1 (stereo unspecified),110.1
2,O=c1oc(-c2ccc(F)cc2)nn1CN1CCN(C2CCCC2)CC1,-7.879
3,CN(C)c1nccc(CNC(=O)NC(C)(C)C)n1,-4.369
4,O=C(CCOc1ccc(F)cc1)N1CCCC1Cn1cccn1 (stereo unspecified),126.4
5,COCc1nnc(NC(=O)CN2C(=O)c3ccccc3NC2C(C)C)s1 (stereo unspecified),107.7
6,COCc1noc(CCNC(=O)c2ccc(C3CCCO3)s2)n1 (stereo unspecified),-0.9385
7,Cc1n[nH]c(CCC(=O)N2CCOC(Cc3ccccc3)C2)c1C (stereo unspecified),0.4396
8,O=C(NC1CC1)C1CCCN(c2cc(-n3cncn3)ncn2)C1 (stereo unspecified),-0.5146
9,Cc1nc2c(c(N3CC=CC3)n1)CCN(c1ncccc1C(N)=O)CC2,-4.106
10,N#Cc1ccc(C2CC(=O)Nc3c2cnn3C2CCCC2)cc1 (stereo unspecified),11.66
11,Cc1nn(C)c(Oc2ccc(Cl)cc2)c1CN1CCC(CN)C1 (stereo unspecified),-7.014
12,Cc1ccc(F)c(C(=O)Nc2cccc(CCN3CCCC3)c2)c1,-3.643
13,CC(C)c1nc(S(=O)(=O)Nc2ccnn2C2CCCC2)c[nH]1,-16.48
14,CC(C)c1noc(C(C)N2CCC(c3nc4ccccc4[nH]3)CC2)n1 (stereo unspecified),10.92
15,Cc1nccc(CN2CCC(c3nnsc3S(C)(=O)=O)CC2)n1,2.937
16,CC1(C)CC(CN2CCC3(CCC(=O)N(CCO)C3)CC2)CCO1 (stereo unspecified),-24.07
17,O=C(Nc1ccc(CC(=O)N2CCSCC2)cc1)NC1CC1,1.128
18,O=S1(=O)CCC(N(Cc2nc(-c3ccccn3)no2)Cc2cccs2)C1 (stereo unspecified),124.4
19,O=C(NC[C@H]1CCCO1)c1ccc(S(=O)(=O)N2C[C@@H]3C[C@H]2CN3)cc1,-5.829
20,CC(C)OCCCNC(=O)Nc1cccc2ncccc12,-8.776
21,NC(=O)[C@@H]1Cc2ccccc2CN1S(=O)(=O)N1CCCCCC1,103
22,CN1CCn2c(-c3ccccc3)cnc2C12CCN(CC1CC1)CC2.O=C(O)C(F)(F)F.O=C(O)C(F)(F)F.O=C(O)C(F)(F)F,-7.532

row,SMILES,Percent Effect [%]
1,CCOCCCNC(=O)CN(c1ccc(C)c(C)c1)S(C)(=O)=O,99.16
2,COCCn1cnc2ccc(NC(=O)C(C)C)cc2c1=O,110.7
3,Cc1ccc(C)c(-n2cc(CN3CC[C@@H](O)C3)c(-c3ccccc3)n2)c1,7.715
4,Cc1cnc(C)c(N2CCN(Cc3ccc(-c4cc[nH]n4)o3)CC2)n1,2.715
5,CC(C)N(Cc1cccc(F)c1)Cc1nc2c(cnn2C)c(=O)[nH]1,-9.693
6,CN1C(=O)C(c2cccnc2)CC12CCN(Cc1nccs1)CC2 (stereo unspecified),106.4
7,CC(=O)NC1(C(=O)N2CCC(Nc3cccnn3)CC2)CCCCC1,6.747
8,Cc1ccc(N2CCc3sc(C(=O)NCCN4CCCC4)cc32)nn1,102.9
9,CCCN1CCCC2(CCN(S(=O)(=O)N3CCC(OC)CC3)C2)C1=O (stereo unspecified),-17.89
10,CNC(=O)CN1CCO[C@H]2CN(CC3CCOCC3)C[C@H]21.O=C(O)C(F)(F)F.O=C(O)C(F)(F)F,-17.71
11,CC(C)CNC(=O)C(C)N1CCN(C2CCN(C(C)C)CC2)CC1 (stereo unspecified),-39.91
12,CC(C)N(CC(=O)Nc1cccc(C(=O)N(C)C)c1)C1CC1,5.845
13,COc1ccccc1OC1(C(=O)O)CCN(c2nccnc2C)CC1,-2.671
14,Cc1cccc(N(CCC#N)S(=O)(=O)CC2CCCCO2)c1 (stereo unspecified),-8.784
15,CC(C)(C)c1cc(C(=O)N2CCC(c3cnccn3)CC2)[nH]n1,96.1
16,CN(C)C(=O)N1CCc2ccc(=O)[nH]c2CC1,-8.1
17,Cc1oncc1C(=O)NCc1cc(=O)n2c(n1)CN(C)CCC2.O=C(O)C(F)(F)F,-6.613
18,Cc1ccc(OCCCNC(=O)C(C)Sc2nncn2C)cc1 (stereo unspecified),-12.11
19,c1cncc(N2CCOC3(CCCN(c4nncs4)C3)C2)c1 (stereo unspecified),-20.57
20,COCCCN1CCN(C(=O)C(c2cccc(F)c2)N(C)C)CC1 (stereo unspecified),-8.976
21,CCCN(CC(F)(F)F)C(=O)c1cc(F)cc2[nH]cnc12,-1.946
22,COc1ccc(CNCc2ccc(N3CCCCC3)nc2)cc1OC,5.038

row,SMILES,Percent Effect [%]
1,CN(C)C(=O)CN1C[C@@H]2CC[C@H](C1)N(Cc1ccccc1C#N)C2,-40.35
2,CCc1ccc2nc(C)cc(C(=O)NC3CCNC3=O)c2c1 (stereo unspecified),1.98
3,COC1COC2(CCN(C(=O)c3cocn3)CC2)C1 (stereo unspecified),-7.314
4,CCN(CCNC(=O)c1cccc(C)c1C)C1CC1,95.34
5,CCCc1nc(C)cc(N2CCC3(CCC(=O)N(CC(N)=O)C3)CC2)n1,1.453
6,CN(C)C(=O)N1CCC2(CCC(C(=O)N3CCCC3)O2)CC1 (stereo unspecified),-25.65
7,Cc1cccc(CNC(=O)CC2CCN(Cc3ccccn3)CC2)n1,99.8
8,Cc1cnc(C(=O)N2CCN(C(=O)CC(C)C)[C@@H]3CS(=O)(=O)C[C@@H]32)cn1,-11.52
9,Cn1cccc1C(=O)NCc1cnc2n1CCN(CC1CC1)C2.O=C(O)C(F)(F)F,-11
10,CC(=O)NCC(=O)N1Cc2cnc(CC(C)C)nc2C1,15.63
11,O=C(C1CC2(CCNCC2)CN1)N1CCN(c2ccccc2)CC1 (stereo unspecified),-0.8952
12,CCc1ccccc1CN1CCN(Cc2ncc[nH]2)[C@H]2CS(=O)(=O)C[C@H]21,21.76
13,CC(C)CCCNC(=O)Nc1ccc(C(N)=O)c(Cl)c1,114.9
14,Cc1ccc(CN2CC[C@@H]3O[C@@H](C(=O)N4CCN(C)CC4)C[C@@H]32)cc1.O=C(O)C(F)(F)F.O=C(O)C(F)(F)F,117.4
15,COCCO[C@H]1CCN(C(=O)c2cnoc2C)[C@H]1Cc1cnn(C)c1,-37.67
16,O=S(=O)(NCCCN1CCCC1)c1cc(F)cc(F)c1,-0.6955
17,CC(C)C(C)NC(=O)Nc1ccc(CC(N)=O)cc1 (stereo unspecified),98.71
18,CCS(=O)(=O)N1CCCC2(COCCN(c3nncs3)C2)C1 (stereo unspecified),-5.345
19,COc1cc(CCC(=O)NCC2CCCN2C)ccc1OCC(F)(F)F (stereo unspecified),-0.8695
20,CNc1cncc(C2CCCN2Cc2ccn(C)n2)n1 (stereo unspecified),90.43
